SKKanGAS inh – S. pyogenes SKKanGAS growth inhibitors in kanamycin, primary screen, streptokinase expression inhibitor project, SKKanGAS strain, BacTiter-Glo luminescence; 300,000 tested, 1.3% active; inhibition, % at 7.5 µM; AID 1662, 2009; 6 h;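 active = mean replicate score, as percent of positive control median, at least 50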;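 note: strain carries kanamycin resistance gene driven by streptokinase promoter and grows in 40 µg/ml kanamycin; loss of luminescence reflects streptokinase promoter inhibition or plain growth inhibition; 0% = median of DMSO wells and 100% = positive control at its reference dose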
tim10-1 inh – growth inhibitors of tim10-1 mutant yeast, primary screen, luminescence, uHTS; S. cerevisiae tim10-1 ts strain growth, BacTiter-Glo, 24 h; inhibition, % at 20 µM; 330,000 tested, 2.2% active; AID 463190, 2010;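 active = inhibition of at least 40%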;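 note: mutant grown at 25 °C; 0% = DMSO wells with yeast and 100% = wells holding no yeast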
TIM10 inh – growth inhibitors of isogenic TIM10 control yeast, primary screen, counter-screen for tim10-1 yeast inhibitor project, luminescence, uHTS. S. cerevisiae TIM10 strain growth, BacTiter-Glo luminescence, 24 h. 330,000 tested, 1.4% active. inhibition, % at 10 µM;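 active = inhibition of 40% or more at the single tested concentration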;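 note: wild-type TIM10 isogenic control strain grown at permissive 25 °C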
tim23-1 inh – growth inhibitors of tim23-1 mutant yeast, primary screen, luminescence, uHTS; inhibition, % at 20 µM; S. cerevisiae tim23-1 growth, BacTiter-Glo luminescence, 24 h; 330,000 tested, 1.3% active;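 active = growth inhibition of the mutant yeast at or above 50%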;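 note: temperature-sensitive mutant grown at 25 °C; plate controls were DMSO-treated mutant yeast for no effect and medium wells lacking yeast for full effect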
PfHsp90 set2 – growth inhibition of PfHsp90-expressing yeast, primary screen, antimalarial PfHsp90 inhibitor project, S. cerevisiae, BacTiter-Glo luminescence, single point, set 2; BacTiter-Glo ATP, 48 h; yeast lacking PDR1 and PDR3 efflux regulators; inhibition, % at 9.4 µM; 310,000 tested, 0.32% active;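 active = every replicate shows inhibition above about 80%, whatever the replicate mean, limit read from the data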;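 note: 0% = DMSO neutral controls and 100% = 20 µM radicicol positive controls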
NALP3 yeast inh – NALP3 inflammasome inhibitors in reconstituted yeast, primary screen, luminescence, uHTS | Yeast reconstituted NLRP3/ASC/caspase-1, beta-gal luminescence, 24 h | inhibition, % at 10 µM | 330,000 tested, 0.39% active | AID 2825, 2010;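 active = inhibition of 50% or more; inactive = inhibition below 50%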;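 note: plate controls were induced DMSO wells for no effect and uninduced yeast grown without galactose for full effect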
tim10-1 conf – growth inhibitors of tim10-1 mutant yeast, confirmation, single concentration, luminescence, S. cerevisiae; shares compounds with tim10-1 inh; S. cerevisiae tim10-1 ts strain growth, BacTiter-Glo, 24 h; inhibition, % at 20 µM; 7,400 tested, 56% active; AID 463213, 2010;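 active = inhibition of yeast growth at or above a set limit in either of two repeat tests at 20 µM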;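 note: tim10-1 mutant grown at permissive 25 °C to find synthetic lethal compounds; 0% = DMSO yeast wells and 100% = medium wells without yeast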
TIM10 conf – growth inhibitors of wild-type TIM10 yeast, confirmation, counter-screen for tim10-1 synthetic lethality project, single concentration, luminescence, S. cerevisiae. inhibition, % at 10 µM. S. cerevisiae tim10 strain growth, BacTiter-Glo luminescence, 24 h. shares compounds with TIM10 inh. AID 463215, 2010. 4,600 tested, 63% active;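 active = inhibition of yeast growth at or above a set limit in either of two replicates at 10 µM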;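 note: this counterscreen used the strain with wild-type TIM10; 0% = yeast with DMSO and 100% = medium wells lacking yeast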
tim23-1 confirm – tim23-1 mutant yeast growth inhibitors, confirmation, luminescence, single concentration | AID 463218, 2010 | shares compounds with tim23-1 inh | inhibition, % at 20 µM | 4,400 tested, 83% active | S. cerevisiae tim23-1 growth, BacTiter-Glo luminescence, 24 h;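 active = inhibition above about 39% in either of two replicate wells at 20 µM, limit read from the data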;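 note: temperature-sensitive tim23-1 mutant grown at 25 °C; 0% = DMSO wells with yeast and 100% = medium wells without yeast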
Active calls of the source: *; nt = not tested or not shown. In the library only some 4.5% were active in any assay of this set; here they are far more common.

SMILES	SKKanGAS inh	tim10-1 inh	TIM10 inh	tim23-1 inh	PfHsp90 set2	NALP3 yeast inh	tim10-1 conf	TIM10 conf	tim23-1 confirm
COC(=O)[C@@H]1C[C@]2(C(=O)O)c3ccccc3N(OOSc3ccccc3)[C@@H]2N1C(=O)OC	3	-6	2	-6	2	9	nt	nt	nt
O=C1NC(=O)N(Cc2ccc(F)cc2)C(=O)/C1=C\c1ccc(N2CCCC2)cc1	2	23	11	25	2	31	nt	nt	nt
COc1cccc(N2C(=O)NC(=O)/C(=C/c3ccc([N+](=O)[O-])s3)C2=O)c1	12	73*	87*	65*	7	2	69*	29	78*
COc1cccc(CC(=O)N2CCN(Cc3cccc(Cl)c3)CC2)c1	-3	29	18	35	11	14	nt	nt	nt
N[C@@H](Cc1c[nH]c2ccccc12)c1nnc(SCc2ccc(F)cc2)o1	-3	nt	nt	nt	nt	nt	nt	nt	nt
COc1cc(/C=C(/C)[N+](=O)[O-])ccc1OCc1ccccc1Cl	nt	49*	52*	52*	-30	16	36*	44*	71*
COc1cc2c(cc1OC)C13CCN4CC5CCOC6CC(=O)N2C1C6C5CC43 (configuration not stated)	nt	nt	nt	nt	-20	nt	nt	nt	nt
O=C1NC(=O)N(Cc2ccc(F)cc2)C(=O)/C1=C\c1ccc([N+](=O)[O-])s1	13	70*	83*	60*	101*	12	75*	25	76*
Cn1c(O)c(C(c2ccccn2)c2c(O)n(C)c(=S)n(C)c2=O)c(=O)n(C)c1=S	0	9	-18	9	-18	8	nt	nt	nt
Oc1cc(Cl)ccc1Oc1ccc(Cl)cc1Cl	17	39	45*	48	95*	20	nt	68*	nt
COc1cc(/C=C/[N+](=O)[O-])ccc1O	3	43*	19	77*	-15	23	18	nt	76*
C[C@]12CCC3C(CC[C@H]4C[C@H](O)[C@H](O)C[C@]34C)C1CC[C@@H]2O (some centres not stated)	nt	nt	nt	nt	1	nt	nt	nt	nt
COc1cc(N2C(=O)CC(=O)NC2=O)cc(OC)c1OC	0	15	8	8	3	9	nt	nt	nt
Cc1ccc(NC(=O)CN2C(=O)CN=C(c3ccccc3)c3cc(Cl)ccc32)cc1	4	45*	11	61*	13	19	20	nt	52*
O=P(Nc1ccccc1Cl)(c1ccccc1)c1nc2c(s1)CCCC2 (configuration not stated)	-1	37	41*	35	-7	-86	nt	21	nt
COc1ccccc1N1C(=O)NC(=O)/C(=C/c2ccc([N+](=O)[O-])s2)C1=O	10	77*	73*	67*	nt	24	68*	19	70*
O=C1NC(=O)N(CCC2=CCCCC2)C(=O)/C1=C\c1cccs1	4	18	6	23	16	14	nt	nt	nt
CC=C(C)C1(CCC)C(=O)NC(=S)NC1=O	nt	nt	nt	nt	13	nt	nt	nt	nt
COc1ccc(C2=NS(=O)(=O)N(C)C(C(=O)N3CCC4(CC3)OCCO4)=C2)cc1OC	0	10	-2	-10	-18	11	nt	nt	nt
N#CC(C#N)=NNc1ccc(-n2ccc(C(F)(F)F)n2)cc1	31	50*	48*	51*	-16	38	59*	23	61*
COP(=O)(OC)C(NC(=O)/C=C/c1ccccc1)C(Cl)(Cl)Cl (configuration not stated)	-1	-9	12	-1	-10	3	nt	nt	nt
Cc1ccc(Cn2cc(C=O)c(-c3ccc(C)cc3)n2)cc1	1	45*	27	53*	9	32	35*	nt	65*
C[C@@H]1C(=O)O[C@H]2[C@H](O)[C@]34[C@@H]5OC(=O)[C@]3(OC3OC(=O)[C@H](O)C34[C@H](C(C)(C)C)[C@@H]5O)[C@@]12O (some centres not stated)	nt	nt	nt	nt	-20	nt	nt	nt	nt
COC(=O)C1=C(c2cccc(OCc3ccccc3)c2)C[C@@H]2CC[C@H]1N2C(=O)NCCN1CCOCC1	nt	-1	2	12	7	6	nt	nt	nt
COc1ccc(CN2C(=O)NC(=O)/C(=C/c3ccc([N+](=O)[O-])s3)C2=O)cc1	13	67*	82*	59*	101*	2	75*	24	75*
SMILES	SKKanGAS inh	tim10-1 inh	TIM10 inh	tim23-1 inh	PfHsp90 set2	NALP3 yeast inh	tim10-1 conf	TIM10 conf	tim23-1 confirm
O=C1N[C@@H](Cc2ccccc2)C(=O)N2[C@H]1C[C@H]1c3ccccc3N(OOSc3ccccc3)[C@H]12	5	15	44*	25	nt	11	nt	18	nt
CN1C(=O)C(=Cc2ccccc2OCCOc2ccc([N+](=O)[O-])cc2)C(=O)N(C)C1=O	6	50*	69*	74*	10	14	42*	66*	90*
COc1ccc(N2C(=O)NC(=O)/C(=C/c3ccc([N+](=O)[O-])s3)C2=O)cc1	15	62*	90*	61*	nt	7	71*	69*	76*
CCN(CC)c1ccc(N=Cc2c(O)n(-c3ccccc3)c(=O)[nH]c2=O)cc1	4	27	41*	20	-1	11	nt	19	nt
Cc1cc(-c2ccccc2)cc(-c2ccccc2)[n+]1CCc1ccccc1	-2	14	15	-4	3	7	nt	nt	nt
Cc1ccc(/C=C2\C(=O)NC(=S)N(c3ccc(F)cc3)C2=O)s1	14	70*	43*	55*	-7	-7	36*	38*	72*
N[C@@H](Cc1c[nH]c2ccccc12)c1nnc(SCc2ccc(Cl)cc2)o1	-11	39	41*	13	nt	6	nt	40*	nt
CCCC1(CCC)C(=O)NC(=Nc2ccccc2)NC1=O	-1	17	-9	18	-2	15	nt	nt	nt
CC12CCC3C(CC=C4CC(O)CCC43C)C1CC(=CN1CCOCC1)C2=O (configuration not stated)	nt	nt	nt	nt	-53	nt	nt	nt	nt
CCn1nc(/C=C/c2ccccc2)nc2c(=O)n(C)c(=O)nc1-2	5	93*	96*	93*	75	22	95*	98*	91*
